Hits are enriched below; roughly 3.8% of the tested compounds scored in any of these assays.
ERa SRC1 pot = enhances coactivator binding to human estrogen receptor alpha; P03372; TR-FRET ERalpha-LBD/SRC-Cy5 coactivator binding, 2 h; 100 = basal binding, no effect; coactivator binding (% of control), % at 25.6 µM; actives 1.3% (n = 86,000); AID 639; in the data active = activity above about 200%;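 note: binding measured in presence of low estradiol as agonist stimulus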
Calb biofilm kill = kills Candida albicans biofilms; C. albicans biofilm + clotrimazole, Alamar Blue; inhibition, % at 6 µM; actives 0.14% (n = 85,000); AID 834;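 active = inhibition above 20%; inactive = inhibition below 20%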;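 note: preformed 24 hr biofilms exposed to compound for 48 hr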
ERa coact inh = ER-alpha (human) coactivator binding inhibition. P03372. actives 1.7% (n = 86,000). inhibition, % at 25.6 µM. TR-FRET ER-alpha LBD / SRC-1 peptide, estradiol-bound; in the data active = inhibition above about 50%
Smad3 inh = inhibitors of human Smad3 transcription factor binding. P84022. actives 0.29% (n = 88,000). inhibition, % at 25 µM. TR-FRET Smad3/Dy647-FoxH1 peptide binding, europium anti-His;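 active = compounds that reduce the energy-transfer binding signal between the protein and its labelled peptide by more than half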
ERb coact inh = blocks coactivator binding to human estrogen receptor beta | Q92731 | TR-FRET ER-beta LBD / SRC1-Cy5 peptide binding; receptor agonist-loaded with 1 µM estradiol | inhibition, % at 25.6 µM | actives 1.3% (n = 86,000) | AID 633;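 active = compounds whose percent inhibition of the receptor-coactivator binding signal exceeds about 50% in the single-dose screen, limit read from the data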
Target sequence (Q92731 whole entry, looked up, the tested form may be a part): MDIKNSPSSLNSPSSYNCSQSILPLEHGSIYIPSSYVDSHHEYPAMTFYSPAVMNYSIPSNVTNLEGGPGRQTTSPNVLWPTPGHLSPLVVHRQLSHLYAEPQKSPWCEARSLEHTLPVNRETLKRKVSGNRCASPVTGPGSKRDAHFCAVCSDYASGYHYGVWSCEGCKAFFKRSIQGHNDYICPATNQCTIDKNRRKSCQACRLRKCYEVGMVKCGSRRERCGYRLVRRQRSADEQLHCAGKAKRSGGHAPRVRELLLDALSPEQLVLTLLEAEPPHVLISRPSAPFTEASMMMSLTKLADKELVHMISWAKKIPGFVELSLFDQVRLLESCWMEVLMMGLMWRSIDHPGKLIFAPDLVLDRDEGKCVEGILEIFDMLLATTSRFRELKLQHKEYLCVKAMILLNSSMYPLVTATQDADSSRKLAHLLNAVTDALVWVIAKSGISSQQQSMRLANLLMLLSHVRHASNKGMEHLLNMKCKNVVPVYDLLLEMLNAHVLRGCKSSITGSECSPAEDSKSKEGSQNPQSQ
Large screens that a line does not name were inactive; [ ] = dose if it differs, or a comment.

CN(c1ccc(F)cc1)S(=O)(=O)c1ccc2[nH]cc(C(=O)O)c(=O)c2c1	ERa coact inh 55[fluorescence artefact?]
Cc1ccc(NC(=O)c2ccc3c(c2)OCCO3)cc1	none
CC1(C)COCN1COC1CCCCC1	none (no result: ERa SRC1 pot, Calb biofilm kill, ERa coact inh, ERb coact inh)
CC(C)c1ccc(-c2c(C#N)c(N)nc(SCC(=O)N3CCCCCC3)c2C#N)cc1	ERa SRC1 pot 260[fluorescence artefact?]
O=C(CSc1nnc(-c2cccnc2)n1-c1ccccc1)Nc1ccccn1	none
CCOC(=O)c1c(C)[nH]c(C(=O)COC(=O)CSC)c1C	none
COc1ccc(-c2cc3nc(-c4ccccc4)cc(N4CCC5(CC4)OCCO5)n3n2)cc1	ERa SRC1 pot 267[fluorescence artefact?]
COc1ccc(C(=O)Nc2ccc(N3CCCC3)cc2)cc1	Calb biofilm kill 80, ERa coact inh 84[fluorescence artefact?]
Nc1ccc(-c2nc3c(Cl)c(N)ccc3[nH]2)cc1	ERb coact inh 53[fluorescence artefact?]
Nc1ccc2nc(-c3ccc(Cl)cc3)[nH]c2c1	ERa coact inh 87[fluorescence artefact?]
CN(C)S(=O)(=O)N(CC(=O)N(Cc1ccccc1)Cc1ccccc1)c1ccccc1	ERa coact inh 55
CCC(Oc1ccccc1)C(=O)Nc1ccc(-c2nnc(-c3ccco3)o2)cc1 (centres undefined)	none
C/C(=C\c1ccc(Cl)cc1)C(C)(C)C(=O)O	none (no result: ERa SRC1 pot, Calb biofilm kill, ERa coact inh, ERb coact inh)
Cc1csc2ncc(C(=O)N3c4ccccc4CC3C)c(=O)n12 (centres undefined)	ERb coact inh 87
Cc1ccc(-c2cc(C(=O)NC3=NCCS3)c3cc(Br)ccc3n2)o1	ERa SRC1 pot 281[fluorescence artefact?], ERa coact inh 52[fluorescence artefact?]
C/C(N[O-])=C(\C)[N+]([O-])=[Co].C/C(N[O-])=C(\C)[N+]([O-])=[Co].CC(=N\[O-])/C(C)=N/[O-].CC(=N\[O-])/C(C)=N/[O-].[CH3-].[CH3-]	none (no result: ERa SRC1 pot, Calb biofilm kill, ERa coact inh, ERb coact inh)
O=C(O)c1nc(-c2ccccc2)[nH]c1C(=O)O	none (no result: ERa SRC1 pot, Calb biofilm kill, ERa coact inh, ERb coact inh)
COc1ccc(-c2n[nH]c(C(F)(F)F)c2-c2cc3ccccc3o2)c(O)c1	ERa SRC1 pot 239
C=CCNc1nc(N)c(C(=O)Nc2cc(C)on2)s1	none
O=C(O)[C@H]1CCCN1	none (no result: ERa SRC1 pot, Calb biofilm kill, ERa coact inh, ERb coact inh)
COc1ccc(CC(=O)Nc2ccc(-c3noc(COc4ccccc4C)n3)cc2)cc1	none
CCOc1ccc(Nc2cc(=O)oc3ccccc23)cc1	ERa SRC1 pot 255.5
Nc1ccc(C(=O)Nc2nc3ccccc3s2)cc1	none
CN(/N=C/c1c[nH]c2ccccc12)c1cnn(-c2ccc(F)c(Cl)c2)c(=O)c1Cl	none
COc1ccc(-c2c(C#N)c(C)nc3c2C(=O)c2ccccc2-3)cc1	ERa SRC1 pot 373
C[C@H]1C[C@@H]2[C@@H]3CCC4=CC(=O)C=C[C@@]4(C)[C@@]3(F)[C@H](O)C[C@@]2(C)[C@]1(O)C(=O)COP(=O)(O)O	none (no result: ERa SRC1 pot, Calb biofilm kill, ERa coact inh, ERb coact inh)
NCC(=O)NC1(C(=O)O)CCCC1	none (no result: ERa SRC1 pot, Calb biofilm kill, ERa coact inh, ERb coact inh)
O=C(Nc1nc(=O)c2ccccc2s1)c1ccc(F)cc1	ERb coact inh 52[fluorescence artefact?]
CC1(C)Cc2c(c(-c3ccccc3)[nH]c(=O)c2C#N)CS1	none
CCc1ccc(N(C)S(=O)(=O)c2ccc3[nH]cc(C(=O)NCCN4CCOCC4)c(=O)c3c2)cc1	Calb biofilm kill 46
CCOCCCn1c(=N)c(C(=O)Nc2cc(C)on2)cc2c(=O)n3ccccc3nc21	none
O=C(O)c1ccc(Cl)c2c1C1C=CCC1C(c1ccccn1)N2 (centres undefined)	ERa coact inh 65[fluorescence artefact?], ERb coact inh 87[fluorescence artefact?]
N=C(c1ccc2ccccc2c1)c1ccccc1Cc1ccccc1	none (no result: ERa SRC1 pot, Calb biofilm kill, ERa coact inh, ERb coact inh)
O=C(Nc1ccc(N2CCCC2)cc1)C(Cl)c1ccccc1 (centres undefined)	ERa coact inh 58.8, ERb coact inh 50.3
C[C@@]12CC[C@@H]3[C@H](CCC4=CC(=O)CC[C@]43C)[C@H]1CC[C@H]2C(=O)COS(=O)(=O)c1ccc(Br)cc1	none (no result: ERa SRC1 pot, Calb biofilm kill, ERa coact inh, ERb coact inh)
CCOc1ccccc1-c1nc(-c2cccc(Br)c2)no1	none
CCN(CC)S(=O)(=O)c1ccc2[nH]cc(C(=O)NCCN3CCCCC3C)c(=O)c2c1 (centres undefined)	none
O=C(O)CCn1ccnc1-c1ccccc1	ERa SRC1 pot 475
CCOC(=O)/C=C1\SCC(=O)N1Cc1nnc(-c2ccccc2Br)o1	ERa coact inh 59[fluorescence artefact?]
O=C(Nc1ccccc1)c1cccc(-c2nnc(-c3ccccc3)o2)c1	ERa SRC1 pot 309[fluorescence artefact?]
O=C(Nc1nnc(-c2ccco2)s1)c1ccccc1	none
CC(C)[C@@H]1OC(=O)C=CC=CC=CC=CC=CC[C@@H](O)[C@H](C)[C@@H](O)C[C@H](O)C[C@H](O)C[C@H](O)C[C@H](O)C[C@H](O)C[C@H](O)C=C[C@@H]1C	none (no result: ERa SRC1 pot, Calb biofilm kill, ERa coact inh, ERb coact inh)
COC(=O)c1cccc(C(=O)Nc2ccc(C)cc2)n1	none
Cc1cc(C)c2c(N)c(C(=O)c3ccccc3)oc2n1	none
O=c1oc2ccccc2cc1-c1nc(-c2cccs2)cs1	none
O=C(Nc1cccc(-c2nnc(-c3ccccc3)o2)c1)C1CCCCC1	ERa SRC1 pot 208[fluorescence artefact?]
COC(=O)c1cc(Br)c(=O)n(-c2cccc(F)c2)c1	none
Nc1cc(C(=O)O)[nH]c(=O)n1	none (no result: ERa SRC1 pot, Calb biofilm kill, ERa coact inh, ERb coact inh)
CCOC(=O)C1=C(O)/C(=C/N(C)C)N=C1C	none
O=C(Nc1nccs1)c1ccc2nccnc2c1	ERb coact inh 60
Cc1ccccc1NC(=O)CSc1nnc(-c2ccccc2)n1-c1ccccc1	ERa SRC1 pot 402[fluorescence artefact?]
COC(=O)c1oc2nc(C)cc(C)c2c1N	ERa coact inh 57[fluorescence artefact?]
Cc1[nH]nc2c1/C(=N/O)CC(c1ccccc1)C2 (centres undefined)	none
Cc1cc(C)c2cc(CN(CCO)C(=O)Nc3ccc(Cl)cc3)c(=O)[nH]c2c1	ERa SRC1 pot 232
COC(=O)c1c(C)[nH]c(C(=O)COC(=O)Cc2ccc3c(c2)OCCO3)c1C	ERa SRC1 pot 260.3[fluorescence artefact?]
COc1ccc(C(=O)NCCCn2ccnc2)cc1	none
O=C(CSc1nc(-c2ccc(F)cc2)cs1)NC(=O)NCc1ccco1	ERa coact inh 53
CC(=O)N1CCN=C1SCc1ccccc1	ERa SRC1 pot 263[fluorescence artefact?]
CCOC(=O)CSc1nc(N)c(C#N)c(-c2ccc(OCC)cc2)c1C#N	none
CC(C)NS(=O)(=O)c1ccc(OCC(=O)Nc2ccc(F)cc2F)cc1	none
CCOC(=O)c1cnn(-c2ccccn2)c1N	none
O=C(CSc1nnc(-c2cccs2)n1-c1ccccc1)NCc1ccc2c(c1)OCO2	none
Cc1ccc(NC(=O)CN2C(=O)S/C(=C\c3ccc(-c4cccc(C(=O)O)c4C)o3)C2=O)cc1	ERa SRC1 pot 250.1[fluorescence artefact?]
CCc1nnc(NC(=O)CSc2nnc(-c3ccc(S(=O)(=O)N(CC)CC)cc3)n2CC)s1	none
CC(C)(C)CC(C)(C)c1ccc(O)c(CN2CCN(CCC#N)CC2)c1	none
CCOc1ccccc1-c1nc(-c2ccc(NC(=O)Cc3ccc(OC)cc3)cc2)no1	ERa SRC1 pot 287.1[fluorescence artefact?], ERb coact inh 50.2[fluorescence artefact?]
O=C(CCSCCC(=O)NCc1ccco1)NCc1ccco1	ERa coact inh 59[fluorescence artefact?], ERb coact inh 57[fluorescence artefact?]
O=C(Nc1nc(-c2cc3ccccc3oc2=O)cs1)c1ccc(Br)o1	ERa SRC1 pot 224[fluorescence artefact?]
COC(=O)c1[nH]c2cccc(OC)c2c1NC(=O)CN1CC2(C)CC1CC(C)(C)C2 (centres undefined)	Smad3 inh 67[fluorescence artefact?]
